Columns and labels:
Assay in all cases: PBM binding z-score (relative to random genomic background probes); higher = stronger binding; sequences stand for … in GC…GCGATTGACAGCGTAGAATGAAGG
[1] = tested on: FXR:RXRa (NR concentration 270 nM, RXRa partner concentration 90 nM)
In short: (§1)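 Binding z-scores were set against random background probes. The data came from custom Agilent 4×180K protein-binding microarrays carrying double-stranded probes with 34-nt variable regions, incubated 1 h with ligand-free nuclear receptor dimers. Partner-specific antibodies detected binding, and scanned fluorescence was regression-normalized.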

[2] = tested on: LXRa:RXRa (NR concentration 270 nM, RXRa partner concentration 90 nM)
In short: as §1

[3] = tested on: LXRa homodimer (NR concentration 270 nM)
In short: as §1

[4] = tested on: LXRb:RXRa (NR concentration 270 nM, RXRa partner concentration 90 nM)
In short: as §1

[5] = tested on: LXRb homodimer (NR concentration 270 nM)
In short: as §1

[6] = tested on: PPARa:RXRa (NR concentration 270 nM, RXRa partner concentration 90 nM)
In short: as §1

[7] = tested on: PPARg:RXRa (NR concentration 180 nM, RXRa partner concentration 90 nM)
In short: as §1

[8] = tested on: PPARg:RXRa 270nM:90nM, anti-RXR (NR concentration 270 nM, RXRa partner concentration 90 nM)
In short: as §1

[9] = tested on: PPARg:RXRa 30nM:10nM, anti-RXR (NR concentration 30 nM, RXRa partner concentration 10 nM)
In short: as §1

[10] = tested on: PPARg:RXRa 90nM:30nM, anti-RXR (NR concentration 90 nM, RXRa partner concentration 30 nM)
In short: as §1

[11] = tested on: PPARg:RXRa DBDmut IVT, anti-RXR (DBD mutation: RXRa K156A/R161A, NR concentration 270 nM, RXRa partner concentration 90 nM)
In short: as §1

[12] = tested on: PPARg:RXRa IVT, anti-PPARg (NR concentration 270 nM, RXRa partner concentration 90 nM)
In short: as §1

[13] = tested on: PPARg DBDmut:RXRa IVT, anti-PPARg (DBD mutation: PPARg1 K132A/R137A, NR concentration 270 nM, RXRa partner concentration 90 nM)
In short: as §1

[14] = tested on: PPARg DBDmut IVT, anti-PPARg (DBD mutation: PPARg1 K132A/R137A, NR concentration 270 nM)
In short: as §1

[15] = tested on: PPARg homodimer (NR concentration 180 nM)
In short: as §1

[16] = tested on: PXR:RXRa (NR concentration 270 nM, RXRa partner concentration 90 nM)
In short: as §1

[17] = tested on: PXR homodimer (NR concentration 270 nM)
In short: as §1

[18] = tested on: RARa:RXR (NR concentration 270 nM, RXRa partner concentration 90 nM)
In short: as §1

[19] = tested on: RARa homodimer (NR concentration 270 nM)
In short: as §1

[20] = tested on: RARb:RXRa (NR concentration 270 nM, RXRa partner concentration 90 nM)
In short: as §1

Sequence | PBM binding z-score [1] | PBM binding z-score [2] | PBM binding z-score [3] | PBM binding z-score [4] | PBM binding z-score [5] | PBM binding z-score [6] | PBM binding z-score [7] | PBM binding z-score [8] | PBM binding z-score [9] | PBM binding z-score [10] | PBM binding z-score [11] | PBM binding z-score [12] | PBM binding z-score [13] | PBM binding z-score [14] | PBM binding z-score [15] | PBM binding z-score [16] | PBM binding z-score [17] | PBM binding z-score [18] | PBM binding z-score [19] | PBM binding z-score [20]
AGAATGAGGATACCAAAGATCAGGGAAACGCTTG | 0.11 | -0.468 | -0.437 | -0.336 | -0.365 | -0.155 | 0.826 | 0.344 | 0.225 | 0.512 | 0.148 | 0.0598 | 0.131 | -0.145 | -1.29 | -0.349 | -0.0472 | -0.216 | -0.258 | -0.0511
TAACCTAGGTCATGGGCCAGTATACCACGCGAAC | 5.24 | 4.78 | 1.74 | 3.44 | 0.868 | 4.78 | 5.73 | 5.21 | 2.54 | 4.41 | 4.06 | 5.09 | 1.44 | 0.97 | 2.68 | 2.19 | 0.195 | 3.44 | 1.11 | 4.08
CCTTACGGGTCACGACGTTATAGCACGACGAGCG | 6.55 | 4.13 | 0.322 | 3.66 | 0.374 | 5.69 | 6.15 | 5.93 | 2.65 | 4.97 | 3.85 | 4.92 | 0.866 | 0.177 | 1.83 | 3.57 | 0.0826 | 4.61 | 1.39 | 4.34
GTACCAAGGTGAATAGTTCGTTGATGAGTAGGCG | 0.539 | 0.334 | -0.116 | 0.214 | -0.29 | 1.24 | 0.857 | 1.06 | -0.033 | 0.842 | 1.57 | 1.94 | 0.321 | 0.393 | 0.906 | 0.39 | 0.918 | 0.576 | 0.742 | 1.94
ACACACAGGTGAGTGAAGGTAACTCAGCTGGACG | 0.469 | 0.195 | -0.241 | -0.0782 | -0.78 | 0.352 | 0.931 | 0.0284 | -0.027 | -0.278 | 0.846 | 1.04 | 0.1 | -0.00713 | 0.147 | -0.122 | -0.17 | 0.0752 | -0.0711 | 0.791
TAGCCTAGGTAATGGGCCAGTATACCACGCGAAC | -0.654 | -0.856 | -0.526 | -0.351 | -0.976 | -0.193 | 0.503 | 0.264 | -0.0812 | -0.179 | -0.319 | 0.78 | -0.42 | -0.561 | -0.148 | -0.351 | -0.609 | -0.221 | -0.573 | -0.295
ACTATTAGTTGACTTAGAGCAACCGATACGACGC | -0.404 | 0.0474 | -0.0686 | 0.0226 | 0.635 | -0.306 | 0.964 | -0.296 | 0.379 | 0.173 | -0.101 | 0.383 | 1.2 | 1.1 | 0.577 | -0.152 | 0.119 | -0.00338 | 1.16 | 0.073

— the supplement of paper PMC6555819
